# Laboratory results taken from PubChem BioAssay AID1851 (National Center for Advancing Translational Sciences (NCATS), 2009).
# Where “and” joins values, the source holds several entries; their conditions need not be identical. Equal values may be shown once. In all, about 16,000 compounds went through this assay and about 5,700 (36%) were called active. About 24% were inconclusive and are not listed. The list shows a part of the results. A number with no mark means an inactive call. The call rests on the fitted dose curve; in most records, active means well fitted curve in the direction sought with a large enough effect; inconclusive means small, poorly fitted or top-dose-only effect, or effect the other way; inactive means no such curve, though single readings can be large or run the other way.
# Molecular target: Cytochrome P450 1A2 (Homo sapiens) (UniProt P05177)
# Sequence (P05177 whole entry, looked up): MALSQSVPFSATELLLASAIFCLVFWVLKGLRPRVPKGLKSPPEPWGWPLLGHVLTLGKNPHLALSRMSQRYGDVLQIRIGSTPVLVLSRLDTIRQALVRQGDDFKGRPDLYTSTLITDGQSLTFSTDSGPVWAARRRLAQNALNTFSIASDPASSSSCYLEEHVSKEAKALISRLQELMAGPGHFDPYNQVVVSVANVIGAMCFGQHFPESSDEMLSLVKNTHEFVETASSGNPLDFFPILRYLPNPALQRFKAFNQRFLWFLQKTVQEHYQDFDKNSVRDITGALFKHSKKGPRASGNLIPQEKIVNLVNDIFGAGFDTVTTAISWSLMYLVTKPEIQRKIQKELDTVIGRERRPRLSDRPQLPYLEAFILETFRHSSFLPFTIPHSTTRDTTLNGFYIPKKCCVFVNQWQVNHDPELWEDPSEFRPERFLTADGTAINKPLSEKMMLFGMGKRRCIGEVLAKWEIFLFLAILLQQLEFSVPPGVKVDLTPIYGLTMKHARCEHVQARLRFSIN
# Experiment: Cytochrome panel assay with activity outcomes
# Conditions: recombinant CYP, pro-luciferin dealkylation, luminescence, p450-cyp1a2; series mostly up to 57.1 µM
# On the % scale 0 is the no-effect control and ±100 the full control effect.
Structure (SMILES),"activity, negative = inhibition",AC50
O=C(Cc1ccccc1)N/N=C/c1cc(Br)c(Br)o1,,2240 nM (active)
Cc1ccc(C2=C(Cl)C(=O)C(c3ccc(C)cc3)=C(Cl)C2=O)cc1,-16.9% [at 2.29 µM],
COc1ccc(C(=O)N2CCC3(CCCN(C(=O)Nc4cccc(F)c4)C3)CC2)cc1,,20000 nM (active)
CNc1ncncc1-c1ccccc1C(F)(F)F,,inactive
COc1ncc2nc(-c3cc(F)cc(F)c3)c(=O)n(C[C@H]3CCCO3)c2n1,,3160 nM (active)
COc1ccccc1C(=O)NC(=S)N1CCCc2ccccc21,,2240 nM (active)
Cc1ccsc1/C=N/Nc1nc(Cl)c(Cl)cc1Cl,,2000 nM (active)
CCCCCCCCCCCC1=C(O)C(=O)C=C(O)C1=O,,inactive
Clc1ccc(Cl)c(Nc2ccnc(SCc3ccccc3)n2)c1,,501 nM (active)
Nc1ncnc(N(c2ccccc2)C2CCCCC2)c1[N+](=O)[O-],,inactive
Cc1nc2cnc(Nc3ccccc3)nc2n(Cc2cccs2)c1=O,,1580 nM (active)
OCc1ccc(-c2nn(Cc3ccccc3)c3ccccc23)o1,,1580 nM (active)
CN(Cc1ccco1)c1cc(-c2cccnc2)ncn1,,316 nM (active)
CCc1cccc2nc3c(c([Si](C)(C)C)c12)Cn1c-3cccc1=O,,2510 nM (active)
O=C(NCCNC[C@@H](O)COc1ccc(O)cc1)N1CCOCC1,,inactive
CC(C)=CCC/C(C)=C/CO/N=C1/C[C@@H](O)[C@@H](O)[C@@H]2[C@@H]3C(=O)N(C4CCCCC4)C(=O)[C@H]3CC[C@H]12,-2.85% [at 11.4 µM],
O=C(c1cccc(F)c1)N1CCC2(CCCN(Cc3cc(C(F)(F)F)cc(C(F)(F)F)c3)C2)CC1,,inactive
COc1cc(N)c(Cl)cc1C(=O)OCCCN1CCCCC1,,inactive
CCCC[S@@](=N)(=O)CC[C@@H](N)C(=O)O,,inactive
CCOC(=O)CC(NC(=O)c1cccs1)c1ccc(OCC)cc1 (configuration not stated),,12600 nM (active)
COc1ccc(NC(=O)N2CCCC2C(=O)Nc2ccccc2)cc1 (configuration not stated),,inactive
Cc1ccc(C)n1CCN1CCN(CC(=O)Nc2cc(C(F)(F)F)ccc2Cl)CC1,,25100 nM (active)
CC(=O)c1cc(C#N)c(Oc2cccc(C(F)(F)F)c2)nc1C,,1120 nM (active)

Structure (SMILES),"activity, negative = inhibition",AC50
O=C(N/N=C1/C[C@@H](O)[C@@H](O)[C@@H]2[C@@H]3C(=O)N(Cc4ccccc4)C(=O)[C@H]3CC[C@@H]12)OCc1ccccc1,-5.8% [at 11.4 µM],
Oc1ccc(Cl)cc1Cc1cc(Cl)cc(Cc2cc(Cl)ccc2O)c1O,-23.8% [at 2.29 µM],
CO/N=C(\C(=O)N[C@@H]1C(=O)N2C(C(=O)[O-])=C(C[N+]3(C)CCCC3)CS[C@@H]12)c1csc(N)n1,,inactive
Cc1sc2ccccc2[n+]1CCC(C)S(=O)(=O)[O-] (configuration not stated),,inactive
COc1cccc(-c2ccc3ncnc(N(C)Cc4ccco4)c3c2)c1,,1260 nM (active)
COc1ccc(COC(=O)N/N=C2/C[C@@H](O)[C@@H](O)[C@@H]3[C@@H]4C(=O)N(c5cccc(Oc6ccccc6)c5)C(=O)[C@H]4CC[C@@H]23)cc1,-36.2% [at 11.4 µM],
COc1ccc(-c2nc3cnc(N4CCN(C)CC4)nc3n(CCC#N)c2=O)cc1,,inactive
COc1cccc(Nc2ncc3ncc(=O)n(C4CC4)c3n2)c1,,631 nM (active)
CCn1c(SCc2ccc(C(=O)Nc3nccs3)cc2)nnc1-c1ccc(NC(C)=O)cc1,,12600 nM (active)
Fc1ccc(CSc2ncnc3sc4c(c23)CCCC4)cc1,,4470 nM (active)
O=S(=O)(c1cnccc1N1CCN(/N=C/c2ccccc2)CC1)N1CCCCC1,,inactive
COc1ccc(NC(=O)N2CC[C@@]3(CCCN(C(=O)c4csnn4)C3)C2)cc1,,inactive
C=C[C@H](N)CCC(=O)O,,inactive
CCOC(=O)c1cnc(-c2ccccc2)nc1Oc1ccc(Cl)cc1,,200 nM (active)
CCOc1cc(CNCCO)c(Cl)cc1OCC(=O)NCCc1ccccc1,,6310 nM (active)
COC(=O)[C@H](Cc1ccccc1)NC(=O)N1CCN(Cc2ccccc2)CC1,,inactive
O=C(NCc1ccco1)c1ccc2c(=O)n(-c3ccccc3)c(=S)[nH]c2c1,,inactive
CC(=O)[C@H]1CC[C@@H]2[C@H]3CC=C4C[C@@H](O)CC[C@]4(C)[C@H]3CC[C@]12C,,inactive
COc1ccc([C@@H](Nc2ccccn2)c2cc(C(C)(C)C)cc(C(C)(C)C)c2O)cc1,1.22% [at 2.29 µM],
CSC1=N/C(=C\c2ccc(C)cc2)C(=O)S1,,2820 nM (active)
C/C(=N/S(=O)(=O)c1ccc(Cl)c(Cl)c1)OCC(C)(C)C,-4.08% [at 11.4 µM],
CN(Cc1ccco1)c1cc(-c2ccc3c(c2)OCO3)ncn1,,501 nM (active)
CN(C)c1ncc2nc(-c3ccc(F)cc3)c(=O)n(Cc3cccs3)c2n1,,1000 nM (active)

Structure (SMILES),"activity, negative = inhibition",AC50
O=C1Nc2ccccc2C1=Nc1ccc(S(=O)(=O)Nc2nccs2)cc1,-18.2% [at 11.4 µM],
COc1ncc2nc(-c3cccs3)c(=O)n(CCC#N)c2n1,,6310 nM (active)
O=S(=O)(/N=C(/Nc1ccc(F)cc1F)c1ccc(Cl)cc1)c1ccccc1,,inactive
CCC(C)Nc1c([N+](=O)[O-])cc(C)cc1[N+](=O)[O-] (configuration not stated),,1780 nM (active)
OC[C@@H](O)COc1cccc2ccccc12,,631 nM (active)
COCC(=O)Nc1c(I)c(C(=O)NC[C@@H](O)CO)c(I)c(C(=O)N(C)C[C@@H](O)CO)c1I,,inactive
O=C(Nc1ccccc1Cl)c1ccccc1Cl,,1780 nM (active)
Cc1ccc(/C=C2\OC(=O)c3ccccc32)cc1,,794 nM (active)
CCOC(=O)CSc1nnc(NC(=O)c2cccc(S(=O)(=O)N3CCCCCC3)c2)s1,,inactive
NS(=O)(=O)c1cc2c(cc1Cl)N[C@@H](CC1CCCC1)NS2(=O)=O,,inactive
C#CCSc1nnc(-c2cc3c(C(F)(F)F)nn(C)c3s2)n1C,,1120 nM (active)
CCOc1cc(NC(=O)c2ccccc2[N+](=O)[O-])c(OCC)cc1NC(=O)CC(C)C,,inactive
CCC(C)NC(=O)C1CCCN(C(=O)NC2CCCCC2)C1 (configuration not stated),,inactive
Clc1cccc(Nc2nnc(-c3ccccc3)c3ccccc23)c1,,1260 nM (active)
Cc1cc2c(nc1C)CCCN2C[C@H](O)CN1CCCc2nc(-c3ccc(Br)cc3)ccc21,3.9% [at 11.4 µM] and 2.86% [at 11.4 µM],
CC(C)C(=O)Nc1ccc(C(=O)NNC(=O)CCCOc2ccc(Cl)cc2Cl)cc1,,inactive
CCOc1cc2[nH]c(=S)n(CCCC(=O)NCc3ccco3)c(=O)c2cc1OCC,,inactive
CC(=O)OC[C@@H]1O[C@@H](O/N=C2/C[C@@H](O)[C@@H](O)[C@@H]3[C@@H]4C(=O)N(C[C@@H]5CCCO5)C(=O)[C@H]4CC[C@H]23)[C@H](OC(C)=O)[C@H](OC(C)=O)[C@@H]1OC(C)=O,-5.84% [at 11.4 µM],
CN1CCN(c2ccncc2S(=O)(=O)N2CCN(C)CC2)CC1,-7.43% [at 2.29 µM],
N#Cc1cc(-c2ccccc2)cnc1Sc1ccc(Cl)cc1,,1780 nM (active)
CCOC(=O)C1=C(C)NC2=C(C(=O)C(C(=O)OCC)C(c3ccc(OC)cc3)C2)C1c1ccccn1 (configuration not stated),,inactive
O=C(O)[C@H]1[C@H](C(=O)O)[C@H](C(=O)O)C[C@@H]1C(=O)O,-9.47% [at 11.4 µM],
CC1CCCC(NC(=O)C2CCN(S(=O)(=O)N3CCC4(CC3)OCCO4)CC2)C1C (configuration not stated),,inactive

Structure (SMILES),"activity, negative = inhibition",AC50
Cc1cc(C)nc(NC(=O)c2cccc([N+](=O)[O-])c2C)n1,,inactive
CO[C@@H](C(C)C)[C@@H](C)[C@@H]1OC(=O)C[C@@H]1O,-5.03% [at 11.4 µM],
Cc1cc(N)n2ncc(-c3ccc(Cl)cc3)c2n1,,1260 nM (active)
O=C(Cn1cnc2ccccc2c1=O)NCCC(=O)Nc1ccc2c(c1)OCCO2,,inactive
C=CCSc1nnc(-c2cc3c(C(F)(F)F)nn(C)c3s2)n1C,,1120 nM (active)
COc1ccc(O[C@H]2C=C[C@@H](c3ccccc3)O[C@H]2COC(=O)N2CCCCC2)cc1,-4.44% [at 11.4 µM],
COc1cccc(-c2ccc3ncnc(NC4CC4)c3c2)c1,,200 nM (active)
C[C@@]1(O)CCOC(=O)C1,,inactive
COc1cccc(-c2ccc3ncnc(NC4CCNCC4)c3c2)c1,,20000 nM (active)
Cn1cccc1C(=O)N1CCC2(CCN(Cc3nccs3)CC2)CC1,,inactive
COc1ccc(OC)c(NC(=O)Cn2cccc2)c1,,6310 nM (active)
Cc1cccc(C(=O)NC2CCN(C(=S)NCc3ccco3)CC2)c1,,inactive
Nc1c2c(=O)oc(-c3ccccc3)cc2nn1-c1ccccc1,,2240 nM (active)
NOCC(=O)O,,inactive
N#CC(c1ccc(Cl)cc1)(c1ncc(C(F)(F)F)cc1Cl)N1CCOCC1 (configuration not stated),,inactive
CC1(C)CC(=O)C([C@H]2C3=C(CC(C)(C)CC3=O)Oc3ccccc32)C(=O)C1,,inactive
CC(C)c1nnc(NC(=O)c2sc3ccccc3c2Cl)s1,,10000 nM (active)
CSc1nnc(-c2sccc2OCc2ccccc2)n1C,,7080 nM (active)
COc1ccc([C@@H]2Sc3ccccc3N(CCN(C)C)C(=O)[C@@H]2OC(C)=O)cc1,,inactive
CCC(=O)Nc1cccc(NC(=O)c2cccc([N+](=O)[O-])c2)c1,,7080 nM (active)
CC(C)CO/N=C1/C[C@@H](O)[C@@H](O)[C@@H]2[C@@H]3C(=O)N(Cc4ccc5c(c4)OCO5)C(=O)[C@H]3CC[C@@H]12,-7.54% [at 11.4 µM],
COc1ccccc1-c1cncnc1N(C)Cc1ccco1,,15800 nM (active)
C[C@]1(OC(=O)/C=C\c2ccccc2)C[C@@H](O)[C@@]2(O)C=CO[C@@H](O[C@H]3O[C@@H](CO)[C@@H](O)[C@@H](O)[C@@H]3O)[C@H]21,,inactive
